SW480 rerep – inducers of DNA re-replication in SW480 colon cancer cells; SW480 DNA re-replication, Hoechst DNA content imaging, 48 h; Potency, µM (highest dose often 46.1 µM), for inactives: at the highest dose re-replication activation, most hits filed as activators; hit rate 1.8% among 340,000; AID 624297; also: % of control where 0% means no effect; nearly all actives have a fitted effect of over 55% in size
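Readout is total intensity of Hoechst-stained nuclei, excited at 405 nm and collected at 500-530 nm. Compound treatment lasted 48 hr at 37 C in 5% CO2 before staining.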
Gal4-VP16 FLuc – counter-screen for ROR gamma inhibitors: Gal4-VP16 reporter | Drosophila S2 Gal4-VP16 UAS-luciferase, luminescence, 20 h | Potency, µM (titrated, usually from 53.6 µM), for inactives: at the highest dose activity, negative = inhibition, most hits filed as inhibitors | hit rate 3.5% among 310,000;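 also: Gal4-VP16 expression switched on by copper sulfate through the metallothionein promoter; % is scaled to controls: 0 for no effect and ±100 for the full control effect; nearly all actives have a fitted effect of over 50% in size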
MCF10A rerep – DNA re-replication induction in MCF 10a cells | Potency, µM (highest dose often 46.1 µM), for the others: top-dose activity, positive = re-replication, hits mostly activators | hit rate 2.9% among 350,000 | AID 624296 | MCF 10A DNA re-replication, Hoechst nuclear intensity, 48 h; also: % of control where 0% means no effect; nearly all actives have a fitted effect of over 50% in size
ELG1 repair inh – ELG1-dependent DNA repair inhibition; HEK293T ELG1-luciferase reporter, luminescence, 16 h; DNA damage induced by 5-fluorouridine; Potency, µM (titrated, usually from 46.1 µM), for inactives: top-dose activity change, negative = inhibition, most hits filed as inhibitors; hit rate 2.3% among 330,000; also: % is scaled to controls: 0 for no effect and ±100 for the full control effect; nearly all actives have a fitted effect of over 55% in size
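DMSO vehicle served as the neutral condition. Each well held 2,000 cells given 5-fluorouridine plus compound; after 16 hr at 37 °C/5% CO2, ONE-Glo was added and luciferase measured 30 min later.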
RORg inh – ROR gamma (mouse) transcription inhibition; P51450; Drosophila S2 Gal4-RORgamma UAS-luciferase reporter, 20 h; Potency, µM (doses to about 53.6 µM), inactives show top-dose activity change, negative = inhibition, hits mostly inhibitors; hit rate 5.4% among 310,000; also: % is scaled to controls: 0 for no effect and ±100 for the full control effect; nearly all actives have a fitted effect of over 60% in size
Target sequence (P51450 whole entry, looked up, the tested form may be a part): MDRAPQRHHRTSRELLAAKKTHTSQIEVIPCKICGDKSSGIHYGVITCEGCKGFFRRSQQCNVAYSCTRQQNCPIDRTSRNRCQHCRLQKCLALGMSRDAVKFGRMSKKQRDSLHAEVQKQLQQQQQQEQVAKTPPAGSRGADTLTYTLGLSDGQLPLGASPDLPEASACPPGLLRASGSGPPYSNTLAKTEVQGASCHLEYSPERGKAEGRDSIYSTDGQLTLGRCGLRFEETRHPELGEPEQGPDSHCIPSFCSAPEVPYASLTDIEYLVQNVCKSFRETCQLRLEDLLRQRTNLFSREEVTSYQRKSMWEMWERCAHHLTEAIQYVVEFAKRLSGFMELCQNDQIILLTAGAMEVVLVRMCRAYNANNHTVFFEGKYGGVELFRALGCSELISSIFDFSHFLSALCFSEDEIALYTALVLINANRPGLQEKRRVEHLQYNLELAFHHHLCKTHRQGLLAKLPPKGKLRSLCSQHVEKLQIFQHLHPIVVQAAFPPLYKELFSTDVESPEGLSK
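Compounds are pin-transferred onto Drosophila Schneider cells expressing a copper-inducible Gal4–ROR gamma transactivation domain fusion. After 1 hr, copper sulfate is added to 700 uM final; luciferase is read 20 hr later.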
* = called active by the depositor; u = inconclusive; x = not tested or not shown; ! = not active in a repeat; [ ] = dose if it differs, or a comment. The list is not random: actives were taken first. Their share in the collection is about 10%. Calls follow the shape of the dose curve; as a rule, active = well fitted curve in the direction sought with a large enough effect; inconclusive = small, poorly fitted or top-dose-only effect, or another doubt; inactive = no such curve, though single readings can be large; an effect the other way counts as inactive or inconclusive. Potency is read from the fitted curve at half-maximal effect.

SMILES	SW480 rerep	Gal4-VP16 FLuc	MCF10A rerep	ELG1 repair inh	RORg inh
O=C(NCCCn1ccnc1)c1ccc(N2CCCCC2)c([N+](=O)[O-])c1	3%	4%	1%	u	8%
CCOc1ccc(-c2nc(=S)[nH][nH]2)cc1	0%	22µM*	3%	u	5µM*
CCCC(=O)NC(=S)Nc1ccccc1F	-4%	u	12%	u	4µM*
Cc1ccc(C)c(-n2nnnc2Sc2nnnn2-c2ccccc2)c1	9.2µM*	u	5.8µM*	21µM*	u
COC(=O)c1ccccc1NC(=O)CN1CCC(n2nnc3cc(C(F)(F)F)ccc32)CC1	1%	-3%	u	u	-14%
Cc1ccc(C2/C(=C(/O)c3cnn(-c4ccccc4)c3C)C(=O)C(=O)N2CCCN2CCOCC2)o1 (stereo unspecified)	x	28%	x	u	8%
COc1cccc(C(=O)Nc2c[nH]c(=O)[nH]c2=O)c1	-4%	5%	7%	-3%	30%
N#Cc1ccc(S(=O)(=O)NCCc2ccncc2)cc1	-3%	x	-7%	x	x
COc1ccc(Br)cc1/C=C/C(=O)NC(=S)Nc1ccc(CN2CCOCC2)cc1	-2%	4.5µM*	-3%	-7%	1.8µM*
COc1ccccc1CNC(=O)[C@H](NC(=O)C1CCN(C(=O)[C@@H](N)CCSC)CC1)C(C)C	7%	-6%	-5%	u	-9%
O=C(NCC(c1ccco1)N1CCc2ccccc2C1)C(=O)Nc1ccc(F)cc1F (stereo unspecified)	0%	x	17%	-18%	x
COc1cccc(OCCNC(=O)CSc2ccc(C(F)(F)F)cc2[N+](=O)[O-])c1	1%	3.5µM*	u	3%	8%
Cc1ccccc1OCC(=O)Nc1ccc(C(=O)Nc2ccccc2C(=O)O)cc1	-4%	-1%	0%	-5%	24%
COc1ccc2nc(SCC(C)=O)c(C#N)cc2c1	-6%	u	4%	u	u
Cc1cccc(N2CCN(C(=S)Nc3ccc4nc5n(c(=O)c4c3)CCCCC5)CC2)c1C	u	-7%	23µM*	17%	35%
CC(=O)N1CCN(C(=S)NC(=O)C23CC4CC(CC(C4)C2)C3)CC1	12%	-21%	-5%	4%	14µM*
CC(=O)O[C@@]12CO[C@@H]1C[C@H](O)[C@@]1(C)C(=O)[C@H](O)C3=C(C)[C@@H](OC(=O)C(O)[C@@H](NC(=O)OC(C)(C)C)c4ccccc4)C[C@@](O)([C@@H](OC(=O)c4ccccc4)[C@H]21)C3(C)C (stereo partly specified)	0.0075µM*	-24%	u	x	u
CC(C)C[C@H](NC(=O)c1[nH]cnc1C(=O)N[C@@H](Cc1ccccc1)C(=O)OCc1ccccc1)C(=O)OCc1ccccc1	15%	11µM*	2%	-16%	11µM*
CC1CCCC2(C1)NC(=S)c1c(sc3c1CCCC3)N2 (stereo unspecified)	1%	u	14%	u	32µM*
Cc1nn(CC(=O)Nc2ccc(Cl)cc2)c(=O)c2cc(-c3ccccc3)nn12	15µM*	-13%	21µM*	u	-13%
O=C(Cn1c(=O)c(=O)n(Cc2ccccc2)c2ccc(Cl)cc21)Nc1cccc(F)c1	-47%	-4%	11%	-4%	5%
O=C(NCC(=O)N1CCN(S(=O)(=O)c2ccccc2)CC1)c1ccc(Br)o1	-16%	x	-1%	u	x
CCCOC(=S)Nc1ccccc1	-4%	-20%	-1%	u	11µM*
Cc1ccn2c(-c3csc(NCc4ccccc4)n3)c(C)nc2c1	-9%	u	u	u	14µM*
Cc1cc(C(=O)N2CCCC(N3CCN(c4cccc(C(F)(F)F)c4)CC3)C2)c(C)o1 (stereo unspecified)	18µM*	-5%	u	-13%	-5%
SMILES	SW480 rerep	Gal4-VP16 FLuc	MCF10A rerep	ELG1 repair inh	RORg inh
Cc1oc(-c2cccc3ccccc23)nc1CN1CCN(c2ncnc3ccccc23)CC1	0%	u	u	15µM*	u
COc1cnc(-c2ccccn2)nc1Sc1ccccc1Cl	13µM*	10µM*	u	u	2.5µM*
COC(=O)C1=C(Nc2ccc(C)cc2)C=C(C)C(C(=O)OC)C1c1cccc(OC)c1 (stereo unspecified)	23µM*	-15%	u	u	u
COc1c(O)cc2oc3cc(O)c(CC=C(C)C)c(O)c3c(=O)c2c1CC=C(C)C	x	25µM*!	x	x	u
Fc1ccc(-n2cc(-c3ccccc3)c3c(N4CCOCC4)ncnc32)cc1	14%	-15%	u	21µM*	9%
Cc1ccc(NC(=O)N(Cc2ccc3c(c2)OCO3)Cc2cc3cc4c(cc3[nH]c2=O)OCCO4)cc1	-2%	2%	0%	21µM*	u
COc1cccc(-c2nnc3n2N=C(c2ccccc2OC)CS3)c1	x	u	x	x	-7%
COCCCNC(=O)/C(C#N)=C/c1ccc(F)cc1	0%	5%	0%	3%	-23%
CCOc1ccc(-c2cc3cc(OC)c(OC)cc3c(C)n2)cc1	2%	9%	-14%	u	-18%
Cc1ccc(C)c(N2CC(=O)N(c3cc(C)ccc3C)CC2=O)c1	3%	2%	0%	0%	-31%
COC(=O)c1ccccc1-c1ccc(C(c2c(C)[nH][nH]c2=O)c2c(C)[nH][nH]c2=O)o1	26%	-6%	14µM*	-3%	37%
O=C(CCS(=O)(=O)c1cccs1)Nc1ccc(C(=O)NCc2ccc(F)cc2)cc1	1%	-19%	-8%	-18%	-3%
Cc1ccc(O)c(NC(=S)NC(=O)c2ccccc2Cl)c1	11%	13µM*	u	2%	3.5µM*
Cc1ccc(NC(=O)CSc2nn(-c3ccc(Cl)cc3)c(=S)s2)cc1S(=O)(=O)N(C)C	x	-8%	13%	15µM*	-15%[10 µM]
COc1ccc(-n2c(=O)[nH]c3cc(C(=O)NCCc4ccccc4)ccc3c2=O)cc1OC	u	4%	1%	21µM*	2%
Cc1ccc(C(=O)Nc2ccc(CN3CCS(=O)(=O)CC3)cc2)cc1C	-5%	15%	0%	u	28%
CC(=NNC(=S)N1CCN(c2ccccn2)CC1)c1ccccn1	u	x	0%	x	x
C/C(=N/NC(=O)CNC(=O)COc1ccccc1)c1ccc(Cl)cc1	-1%	-7%	0%	27%	1%
CCn1c(C)nc2cc(C(=O)N/N=C/c3ccccc3C)ccc21	-4%	u	-4%	u	u
CCNC(=S)Nc1cc(Cl)ccc1Oc1ccccc1	u	10µM*	4%	-10%	4.5µM*
COc1cc(OC)cc(C(=O)N[C@H](C(=O)Nc2nc(-c3cc(OC)ccc3OC)cs2)C(C)C)c1	27%	5%	-3%	21µM*	-14%
O=C(C=Cc1ccccn1)c1ccccc1	u	x	3.3µM*	x	x
c1ccc(-c2nnsc2Sc2ccccn2)cc1	-5%	12%	20%	u	28%
O=C(Nc1ccc(Oc2ccc(NC(=O)c3ccco3)c(NC(=O)c3ccco3)c2)cc1)c1ccco1	0%	-2%	0%	16µM*	21%
Cc1cccc(NC(=O)CSc2ncnc3sc(C)cc23)c1	-21%	12%	-3%	-6%	14%
